Results on 34 compounds are retold here after PubChem BioAssay.

The target in assay [1] is Tumor necrosis factor receptor superfamily member 10B (Homo sapiens) (UniProt O14763). The experiment in a line: viability loss of caspase-8 NB7 cells with TRAIL – with/without TRAIL, luminescence panel, confirmation (AID 651596). The settings on record: NB7 neuroblastoma + caspase-8, TRAIL sensitization, NB7 Caspase-8, with TRAIL, mean of runs, at 10 µM, stronger effect = higher value.

Assay in assay [2]: as above
The settings on record: NB7 neuroblastoma + caspase-8, without TRAIL, NB7 Caspase-8, without TRAIL, mean of runs, at 10 µM.

Tumor necrosis factor receptor superfamily member 10B (Homo sapiens), sequence (O14763 whole entry, looked up): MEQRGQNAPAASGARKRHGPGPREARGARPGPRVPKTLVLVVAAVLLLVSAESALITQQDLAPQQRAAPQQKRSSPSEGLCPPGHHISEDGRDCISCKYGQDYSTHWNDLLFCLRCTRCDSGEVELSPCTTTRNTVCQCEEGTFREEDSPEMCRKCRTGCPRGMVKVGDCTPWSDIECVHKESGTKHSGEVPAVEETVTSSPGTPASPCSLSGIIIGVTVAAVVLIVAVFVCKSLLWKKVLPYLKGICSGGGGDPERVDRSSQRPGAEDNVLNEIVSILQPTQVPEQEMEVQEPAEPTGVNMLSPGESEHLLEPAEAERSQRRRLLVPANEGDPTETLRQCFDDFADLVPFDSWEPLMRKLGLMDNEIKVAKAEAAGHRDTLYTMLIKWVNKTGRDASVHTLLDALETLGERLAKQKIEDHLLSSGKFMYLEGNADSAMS

Consider `Cc1cc(C(=O)COC(=O)c2n[nH]c3ccccc23)c(C)n1CC1CCCO1` (stereo not drawn), for which the activity in assay [1] amounted to 77.5%; in assay [2], 75.2%.
For the compound `Cc1cccc(-c2noc(-c3csc([C@@H]4C[C@H](O)[C@@H](CO)O4)n3)n2)c1`, the activity in assay [1] is 36.7%; in assay [2], 29.3%.
For `O=C1CCCCC(=O)[C@H](OC(=O)c2ccccc2)C[C@H](c2ccccc2)O1`, the activity in assay [1] was 2.17%; in assay [2], 2.2%.
In the case of `COc1ccc(NC(=O)c2ccccn2)cc1`, the activity was found to be 75% in assay [1] and 69.8% in assay [2].
On the same counts, the results for `COc1cccc(Cn2c(NCc3cccnc3)nc3c2c(=O)n(C)c(=O)n3C)c1` are 79.5% and 84.7%.
The matching figures for `O=C(/C=C/c1ccco1)Nc1ccccc1C(=O)O`: 45.1% and 42.1%.
Take `COc1ccc(C(=O)/C=C/Nc2cccc(O)c2)cc1`: the activity in assay [1] amounted to 75.9%; in assay [2] it was 42.4%.
The matching figures for `Cn1c(-c2ccc(Br)o2)nc2ccccc21`: 57.9% and 61.8%.
For `CCCC(=O)Nc1ccc(C(=O)N/N=C/c2ccc[nH]2)cc1`, the activity was 98.5% in assay [1] and 97.8% in assay [2].
Turning to `O=C(Nc1ccc(N2CCN(C(=O)c3ccccc3)CC2)cc1)c1cc2ccccc2o1`, the values for the activity in assay [1] and in assay [2] were 70.8% and 50.3%, respectively.
On the same counts, the results for `O=C(Nc1ccc(Cl)cn1)c1ccc2c(Cl)c3c(nc2c1)CCC3` are 56.8% and 56.3%.
On the same counts, the results for `COc1ccc2c(=O)cc(-c3ccccc3)n(C)c2c1` are 56.4% and 60.1%.
Consider `CC(=O)c1c(C)[nH]c(C(=O)Nc2nc(C)cs2)c1C`, for which the activity in assay [1] was 80.2%; in assay [2], 82.6%.
In the case of `O=C(Nc1ccc2c(c1)OCO2)c1ccc(Cl)cc1Cl`, the values for the activity in assay [1] and in assay [2] were 72.1% and 67.6%, respectively.
Turning to `CC(=O)CSc1nc2cc3c(cc2cc1C#N)OCCO3`, the results for the activity in assay [1] and in assay [2] were 49.6% and 35.5%, respectively.
The matching figures for `O=C(NO)c1cc(OCC(F)(F)F)ccc1OCC(F)(F)F`: 51.1% and 71.4%.
The matching figures for `CCOC(=O)c1cnc(-n2nc(C)cc2C)nc1N(C)C`: 55.4% and 52.1%.
On the same counts, the results for `CC1=C(C(=O)N(C)C)CC(CC(=O)NCCN2CCOCC2)C(=O)N1CCCN1CCCC1=O` (stereo not drawn) are -0.625% and -4.97%.
`Cc1occc1C(=O)O/N=C(\N)c1ccc(Cl)cc1`: the activity in assay [1] stood at 81.6%; in assay [2] it was 84.7%.
The matching figures for `O=C(Nc1ccc2c(c1)OCCO2)c1ccc(Cl)cc1`: 66.3% and 69.5%.
On the same counts, the results for `C=C1C(=O)c2sccc2C(c2ccc(OC)c(OC)c2)C1COC(C)=O` (stereo not drawn) are 98.2% and 99.2%.
For the compound `CCCCC[C@@H](C)N1C[C@H](COCc2ccccc2)Oc2cc(N3CC[C@@H](N(C)C)C3)ccc2S1(=O)=O`, the activity in assay [1] was found to be 13%; in assay [2], 43.6%.
The matching figures for `Cc1ccc(-c2cc(C(=O)N3CCOCC3)no2)cc1`: 69.7% and 65.2%.
With `Cc1csc(C(C#N)C(=O)c2cc3ccccc3o2)n1` (stereo not drawn), the figures for the activity in assay [1] and in assay [2] were 57.3% and 61.2%, respectively.
On the same counts, the results for `Cc1nc(NC(=S)NC(=O)c2ccccc2)sc1C` are 57.1% and 57%.
The matching figures for `COc1cccc(NC(=O)c2cc3ccccc3o/c2=N\O)c1`: 65% and 64.6%.
Take `O=C1c2ccccc2NC(c2ccccc2)N1/N=C/c1ccccc1` (stereo not drawn): the figures for the activity in assay [1] and in assay [2] were 52.5% and 40.1%, respectively.
The matching figures for `CC(=O)c1sc(NC(=O)c2cc(=O)c3ccccc3o2)nc1C`: 51.1% and 50.8%.
The matching figures for `Cc1cc(C(=O)COC(=O)c2n[nH]c3ccccc23)c(C)n1C`: 62.2% and 55.9%.
On the same counts, the results for `COc1ccc2nc(NN=C(C)c3ccccn3)cc(C)c2c1` are 74% and 80.1%.
As to `Cc1cc(=O)n2[nH]c(-c3ccc(F)cc3)nc2n1`, the values for the activity in assay [1] and in assay [2] were 44.8% and 42.6%, respectively.
As for `C#Cc1ccc([C@H]2C=C(C(=O)Nc3ccccc3)O[C@@H](OCc3ccc(CO)cc3)C2)cc1`, the results for the activity in assay [1] and in assay [2] were 92% and 93.4%, respectively.
In the case of `COc1ccc(Oc2c(Cl)cnn(-c3ccc(Cl)c(Cl)c3)c2=O)cc1`, the activity in assay [1] was determined as 98.5%; in assay [2], 99.1%.
With `CC(=O)Nc1ccc2nc(-c3ccccc3)cn2c1`, the results for the activity in assay [1] and in assay [2] were 46.1% and 52.6%, respectively.
